Rows were chosen to be rich in hits. Some 9.8% of all compounds tested hit in one or more screens of this group.
HttQ103 aggreg – mutant huntingtin aggregation inhibition; PC12 HttQ103-GFP aggregates, Acumen cytometry, 40 h; Potency, µM (doses to about 46.1 µM), for the others: at the top dose activity change, negative = inhibition, most hits filed as inhibitors; actives 1.1% (n = 220,000); note: potency is the fitted concentration of half-maximal effect; % is set by controls: 0 for no effect and ±100 for the full control effect; nearly all actives have a fitted effect of over 60% in size
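Using laser scanning cytometry, GFP-positive aggregates were counted after lysis of PC12 cells induced with 100 nM tebufenozide to express HTT exon 1 Q103–GFP. Compounds were tested in titration.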
ALDH1A1 block – inhibitors of human aldehyde dehydrogenase 1A1. actives 7.3% (n = 220,000). P00352. AID 1030. Potency, µM (titrated, usually from 75.3 µM), for the others: at the top dose activity, negative = inhibition, hits mostly inhibitors. Purified ALDH1A1, NADH fluorescence, propionaldehyde substrate; active = well fitted inhibition curve with a large enough effect, not every such curve was filed as active; inconclusive = small, poorly fitted or top-dose-only effect, or another doubt; inactive = no such curve, though single readings can be large or run the other way;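 note: potency is the fitted concentration of half-maximal effect; plate controls were no enzyme wells and a reference inhibitor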
CBFb-RUNX1 inh – CBF-beta/RUNX1 interaction disruption. Q01196+Q13951. AlphaScreen CBFb-His/RUNX1-biotin binding, biochemical. Potency, µM (highest dose often 59.8 µM), without a hit: at the top dose activity, negative = inhibition, usual class: inhibitors. 230,000 tested, under 10 active. AID 1477; note: % of control where 0% means no effect
Target sequence (Q01196 whole entry, looked up): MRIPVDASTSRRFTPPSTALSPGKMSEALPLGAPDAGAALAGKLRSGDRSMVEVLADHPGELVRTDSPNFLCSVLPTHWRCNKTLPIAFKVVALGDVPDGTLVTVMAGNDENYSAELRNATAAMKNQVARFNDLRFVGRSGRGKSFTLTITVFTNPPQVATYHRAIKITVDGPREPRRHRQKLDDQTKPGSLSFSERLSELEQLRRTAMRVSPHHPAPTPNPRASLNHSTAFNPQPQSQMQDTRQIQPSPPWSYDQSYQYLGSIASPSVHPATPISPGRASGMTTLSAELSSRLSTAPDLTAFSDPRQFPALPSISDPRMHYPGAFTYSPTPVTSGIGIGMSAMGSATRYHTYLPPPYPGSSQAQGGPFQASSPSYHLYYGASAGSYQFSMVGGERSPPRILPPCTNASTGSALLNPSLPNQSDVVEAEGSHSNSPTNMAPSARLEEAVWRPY
Target sequence (Q13951 whole entry, looked up): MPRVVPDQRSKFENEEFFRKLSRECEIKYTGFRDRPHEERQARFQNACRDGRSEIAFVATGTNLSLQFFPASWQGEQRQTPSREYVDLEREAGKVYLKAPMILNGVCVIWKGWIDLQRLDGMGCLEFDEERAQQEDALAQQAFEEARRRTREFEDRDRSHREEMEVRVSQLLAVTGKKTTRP
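Interaction loss through any mechanism counts as activity. Pre-formed complex of His-CBF-beta and biotin-RUNX1 (30 nM apiece) is incubated with compound 15 min, then with 50 ng nickel and 50 ng streptavidin beads for 90 min before AlphaScreen detection.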
HPGD block – HPGD (human) dehydrogenase inhibition | P15428 | purified HPGD, NADH fluorescence kinetic, PGE2 substrate | Potency, µM, inactives show at the top dose activity change, negative = inhibition, actives largely listed as inhibitors | actives 4.3% (n = 150,000) | AID 894; active = well fitted inhibition curve with a large enough effect, not every such curve was filed as active; inconclusive = small, poorly fitted or top-dose-only effect, or another doubt; inactive = no such curve, though single readings can be large or run the other way; note: potency is the fitted concentration of half-maximal effect; % is set by controls: 0 for no effect and ±100 for the full control effect
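NADH formation kinetics: reaction with 30 uM PGE2 and 1 mM NAD+ (final), 20 nM enzyme, Tris-HCl pH 8 with Tween 20, after 15 min compound preincubation at room temperature. Fluorescence change, last versus first of five reads.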
HTT ATP protect – protects HTT-Q103 PC12 cells, measured by ATP | PC12 HTT-Q103 induced, cytoprotection, ATP luminescence, 40 h | Potency, µM (titrated, usually from 56.4 µM), without a hit: cytoprotection (ATP increase), most hits filed as activators | actives 0.14% (n = 230,000) | AID 1471; note: potency is the fitted concentration of half-maximal effect; % of control where 0% means no effect; nearly all actives have a fitted effect of over 45% in size
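Huntington model: PC12 line, ecdysone-inducible HTTQ103 exon1–GFP, tebufenozide 100 nM. Test articles in a dose series. Endpoint luminescence from cellular ATP.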
JMJD2E inh – JMJD2E (human) inhibition; actives 1.6% (n = 230,000); JMJD2E catalytic domain, FDH-coupled NADH fluorescence (FDH is formaldehyde dehydrogenase); B2RXH2; Potency, µM (top dose mostly 57.1 µM), for the others: at the top dose activity change, negative = inhibition, usual class: inhibitors; AID 2147; active = well fitted inhibition curve with a large enough effect, not every such curve was filed as active; inconclusive = small, poorly fitted or top-dose-only effect, or another doubt; inactive = no such curve, though single readings can be large or run the other way;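 note: potency is the fitted concentration of half-maximal effect; 0% = wells with enzyme and -100% = buffer wells without enzyme; nearly all actives have a fitted effect of over 50% in size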
Numbers without * were called inactive; ? = inconclusive; · = not tested or not shown; ! = a repeat was not active; [ ] = another dose, or the depositor's remark. Unless noted, calls come from the whole dose curve; as a rule, active = well fitted curve in the direction sought with a large enough effect; inconclusive = small, poorly fitted or top-dose-only effect, or another doubt; inactive = no such curve, though single readings can be large; an effect the other way counts as inactive or inconclusive.

SMILES | HttQ103 aggreg | ALDH1A1 block | CBFb-RUNX1 inh | HPGD block | HTT ATP protect | JMJD2E inh
Cc1cc(C)c2[nH]c(=O)c(CN(Cc3ccc4c(c3)OCO4)Cc3nnnn3C3CCCC3)cc2c1 | ? | ? | -10.5% | -26.0% | -24.0%[10 µM] | ?
CN(C)CCNC(=O)c1ccc(COc2ccc(Cl)cc2Cl)cc1 | -5.1% | 4.1% | 7.3% | ? | -51.7% | 4.3%
CCc1nnc(NS(=O)(=O)c2ccc(N=Cc3c(C)[nH]n(-c4ccc(C)c(C)c4)c3=O)cc2)s1 | 6.3% | 11.2µM* | -5.3% | 15.8µM* | -29.9%[10 µM] | -0.6%
CCOC(=O)CSc1nnc(CNc2ccc(Cl)cc2)n1-c1ccccc1 | 8.7% | 10µM* | -12.6% | -11.4% | -1.5%[10 µM] | 2.8%
Cc1ccc(-c2nn(C)c(=O)c3ccccc23)cc1CNC(=O)Cn1nc(-c2ccccc2)c2ccccc2c1=O | 0.9% | 0.2% | 5.8% | -10.1% | -11.2% | -1.5%
CCCc1cc(-c2n[nH]c(C(=O)OCC)c2-c2cscn2)c(O)cc1O | 11.7% | 8.91µM* | -0.3% | 3.2% | 21.9% | 5.4%
COc1cc(/C=C2\SC(=Nc3ccccc3)N(Cc3ccco3)C2=O)ccc1OC(C)C(=O)O (configuration not stated) | 6.8% | -3.7% | -11.3% | -27.4% | · | -7.8%
CCC(=O)Nc1cccc(NC(=S)NC(=O)c2ccc(C)cc2)c1 | 7.1%[9.22 µM] | 12.6µM* | -1.5% | · | 1.8%[10 µM] | -6.9%
C=C(C)C(O)/C=C/c1ccc(C(F)(F)F)cc1 (configuration not stated) | · | -5.0% | -4.2% | -1.1% | ? | -3.8%
O=C1C=CC2=C3c4cc(O)c(O)cc4C[C@@]3(O)COC2=C1O | · | · | · | · | -12.8% | ·
CCn1c(CSc2nc(C)cc(C)n2)nnc1SCC(=O)Nc1nc(-c2ccccc2)cs1 | -16.5% | 7.9% | -2.6% | -11.3% | -13.3%[10 µM] | 7.1%
N#C/C(=C/Nc1ccccc1)c1ccsc1 | 12.6µM* | ? | -17.3% | -29.2% | -8.1% | -25.5%
Cn1ncc([N+](=O)[O-])c1C(=O)Nc1ccc(C2CCCCC2)cc1 | 0.2% | -1.3% | -3.0% | · | -44.2% | 4.2%
CN(C)c1ncc2nc(-c3cc(F)cc(F)c3)c(=O)n(C3CC3)c2n1 | · | ? | · | · | -15.8% | ·
COc1cc(/C=C2/NC(=O)N(Cc3ccccc3F)C2=O)ccc1O | 27.0% | 6.31µM* | -2.0% | · | -48.0% | -28.3%
O=C(Nc1ccc(F)cc1)N1CCC(c2nc3c(nnn3Cc3cccc(Cl)c3)c(=O)[nH]2)CC1 | 16.2% | 11.7% | 1.7% | 8.91µM* | -18.5%[10 µM] | -2.2%
O=c1[nH]c(SCc2n[nH]c(=S)n2-c2ccccc2)nc2ccccc12 | -0.4% | 4.7% | -0.9% | -23.9% | -12.2% | 2.2%
CCN1C(=O)c2cccc3c(NC(=O)C4CCCCC4)ccc1c23 | -1.1% | 3.98µM* | 6.5% | · | -20.6% | 0.3%
O=C(Nc1ccc(Cl)cc1)Nc1cc([N+](=O)[O-])ccc1F | 20µM* | 3.1% | 3.8% | -1.2% | -4.1%[10 µM] | 2.6%
O=C(Cn1nc(-c2ccccc2Cl)ccc1=O)Nc1ccc(Br)cc1 | 0.6%[9.22 µM] | 7.94µM* | 11.5% | · | -7.0%[10 µM] | -19.1%
CC(C)(C)c1csc(NC(=O)c2ccc(Cl)s2)n1 | 8.91µM* | -13.8% | ? | -24.0% | -104.9% | ?
COc1ccc(N=C2SC(CC(=O)Nc3ccccc3OC)C(=O)N2Cc2ccco2)cc1 (configuration not stated) | -9.3% | 9.0% | -12.7% | ? | -5.9%[10 µM] | 8.4%
Cc1ccccc1C(=O)N1CCC(C(=O)Nc2ccc3c(c2)OCCO3)CC1 | 4.7%[9.22 µM] | 28.2µM* | 3.6% | -15.7% | 10.6% | 0.1%
CCN(CC)S(=O)(=O)c1cccc(C(=O)N/N=C/c2ccc(OC)c(O)c2)c1 | 24.7% | 25.1µM* | -0.2% | -11.4% | 20.9%[10 µM] | -3.5%
Oc1cccc(Nc2nc(O)c(/C=C3\C=Nc4ccccc43)s2)c1 | -11.5%[9.22 µM] | · | -14.4% | · | -13.2%[10 µM] | 9.8%
SMILES | HttQ103 aggreg | ALDH1A1 block | CBFb-RUNX1 inh | HPGD block | HTT ATP protect | JMJD2E inh
Cc1ccc(C(=O)n2ncn(C)c2=S)cc1 | -8.2% | 6.31µM* | 9.0% | · | -25.1% | -20.8%
NNC(=O)c1ccc(CSc2nc3ccccc3[nH]2)cc1 | 19.0% | 10µM* | -0.8% | · | -32.0% | 15.2%
CC(C)(C)C(=O)NC(=S)NNC(=O)c1ccc(-c2ccccc2)cc1 | 8.91µM* | -0.8% | ? | · | ? | ?
COC(=O)c1cn(C)c2ccc(S(=O)(=O)N3CCCC3)cc2c1=O | -8.3% | ? | -2.5% | 8.91µM* | -32.7% | -27.4%
Cc1ccc(C(=O)Nc2cccc(Oc3ccccc3)c2)o1 | -22.4%[1.84 µM] | 0.4% | 10.5% | 20µM* | -36.4% | -4.0%
O=C(Cn1cnc2ccccc2c1=O)Nc1ccc(-c2nnc3n2CCCCC3)cc1 | -4.3% | 14.1µM* | 11.2% | 12.6µM* | 0.1% | -7.2%
Cc1nc(S/C(=C/c2ccc(-c3ccc(Cl)cc3)o2)C(=O)O)n[nH]1 | -20.8% | -2.6% | -5.9% | ? | -25.9% | -15.1%
COc1ccc(S(=O)(=O)Nc2cc3c4c(oc3c3ccccc23)CCCC4=O)cc1 | -2.9% | 7.94µM* | 8.7% | 0.8% | -16.5% | -11.8%
CC(C)CC(NC(=O)NC(CCC(=O)O)C(=O)O)C(=O)O (configuration not stated) | · | · | 24.4% | · | · | ·
O=C(N/N=C\c1ccc(Cl)cc1)c1sccc1-n1cccc1 | 5.6% | 3.4% | 3.6% | -4.8% | -19.0% | 3.4%
Cc1cccc(N2C(=O)CC(SC(=Nc3ccccc3)Nc3ccccc3)C2=O)c1 (configuration not stated) | 3.16µM* | -8.3% | 1.2% | -10.1% | · | 0.9%
COC(=O)c1ccc2c(=O)[nH]c(CN3c4ccccc4CC3C)nc2c1 (configuration not stated) | 16.9% | 11.2µM* | -9.6% | -12.8% | -21.1% | -7.5%
O=C(C1CCC1)N1CCc2cc(S(=O)(=O)NC3CCCC3)ccc21 | ? | -9.2% | 9.1% | 10µM* | -14.6% | 3.9%
Cc1c(Cl)c(S(N)(=O)=O)cc2c1=NC=NS=2(=O)O | · | -2.9%[13.5 µM] | · | -3.4% | 14.6%[10 µM] | ·
Cc1ccc2c(c1)NC(=O)C(CC(=O)N(C)Cc1ccccc1)O2 (configuration not stated) | 7.3% | -5.4% | 3.3% | -22.4% | 6.5% | 4.7%
COc1ccc(-c2c3c([nH]c(=S)c2C#N)CCC3)cc1 | 3.4% | 14.1µM* | -3.9% | 10µM* | 3.8%[10 µM] | ?
CC(c1ccccc1)C1C(C#N)=C(N)SC(N)=C1C#N (configuration not stated) | -4.9% | 20µM* | 1.4% | · | -4.5% | ?
Oc1ccc(C=NCC2COc3ccccc3O2)cc1 (configuration not stated) | -5.9% | 17.8µM* | -2.6% | -9.1% | 0.5% | 6.7%
CNS(=O)(=O)c1ccc(N=Cc2c(C)[nH]n(-c3ccc(C)cc3C)c2=O)cc1 | 27.9% | 3.6% | 6.0% | · | -11.6%[10 µM] | ?
O=[N+]([O-])c1cccc(C2=NCCC(c3ccccc3)O2)c1 (configuration not stated) | 0.2% | -2.6% | -1.9% | -5.6% | · | -19.9%
CC(C)CC(=O)N1CC(C)N(C(=O)CC(C)C)CC1C (configuration not stated) | 17.1% | 0.5% | -6.4% | 0.2% | 15.1%[10 µM] | -2.9%
O=[N+]([O-])c1ccc(Oc2ccc(F)cc2)c2ccncc12 | 10µM* | 0.4% | -24.2% | -13.1% | -2.6% | -4.6%
